Consider 135 variants from the emibetuzumab library of Makowski et al. (2022).

Sequences and labels used below:
B1: VH:VL chains; a variant is named by its letters at X, in order (parent)
chain 1: QVQLVQSGAEVKKPGASVKVSCKASGYTFTDYXMHWVRQAPGQGLEWMGXVNPNXXXTTYNQKFEGRVTMTTDTSTSTAYMELRSLRSDDTAVYYCARXNXLDXWGQGTTVTVSS
chain 2: DIQMTQSPSSLSASVGDRVTITCSVSSSVSSIYLHWYQQKPGKAPKLLIYSTSNLASGVPSRFSGSGSGTDFTLTISSLQPEDFATYYCQVYSGYPLTFGGGTKVEIK

The list shows a part of the results. The hit rate among all sequences tested is not known here.

In this experiment the parent is B1. As to the kind of experiment: yeast display scFab, FACS + sequencing. The note with it: with MET. The method in brief:
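Round-3 sorted and input populations from a heavy-chain CDR mutant scFab yeast library were deep sequenced in two replicates. Sorting used FACS on cells labelled for 3 h at room temperature with 1 nM HGFR-Fc and anti-Myc in PBSB with 1% milk, keeping the top 50% antigen-positive cells. Any sequence seen in both antigen-positive samples was called a binder, while one seen only in the input was called a non-binder.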
Consider DTAESDLD, for which the antigen binding call is on record as “no binding”.

On to SEARSSWV, for which the antigen binding call was “no binding”.

YKGKGAWS: the antigen binding call is on record as “binds”.

For VKGRADGS, the antigen binding call is on record as “no binding”.

Take AKGRAAAS chain 1 D103N: the antigen binding call was “no binding”.

For YKGRAAGS, the antigen binding call is on record as “binds”.

As for DKEGGDAV, the antigen binding call is given as “no binding”.

Consider FEKEGDAA, for which the antigen binding call is given as “no binding”.

Turning to YTERGFGV, the antigen binding call is “no binding”.

On to YRARGSGV, for which the antigen binding call was “binds”.

For YRARGVGV, the antigen binding call is listed as “binds”.

In the case of YRARGYGV, the antigen binding call is reported as “binds”.

YRARGFGV: the antigen binding call is reported as “binds”.

Consider YTARDVGV, for which the antigen binding call is listed as “no binding”.

As for YRARGAGV, the antigen binding call was “binds”.

As to YRARSAWV, the antigen binding call is listed as “binds”.

As to YAAGGDGV, the antigen binding call was “no binding”.

YRAETDGV: the antigen binding call was “no binding”.

Regarding YRARGAWV, the antigen binding call was “binds”.

As for YRARGDGV, the antigen binding call is listed as “binds”.

SEEGTAGD: the antigen binding call is listed as “no binding”.

Turning to YAKGDYSV, the antigen binding call is “no binding”.

Consider SETTDSLD, for which the antigen binding call is “no binding”.

Take ARGRGAAS: the antigen binding call is “binds”.

Take AAEGDAAD: the antigen binding call is “no binding”.

Take AGGRGDVD: the antigen binding call was “no binding”.

Take ARGRGAAD: the antigen binding call is “binds”.

As to SGGRTYGV, the antigen binding call is “no binding”.

Consider YTGGGDGV, for which the antigen binding call is “no binding”.

As to YRGGGDSV, the antigen binding call is “binds”.

With YRGGGDWV, the antigen binding call is “binds”.

For the variant YEGGGDWV, the antigen binding call was “no binding”.

Turning to YRGGDDSV, the antigen binding call is “no binding”.

Regarding VRGGGDWV, the antigen binding call is recorded as “no binding”.

As for YTETGDSV, the antigen binding call was “no binding”.

In the case of YRGRGDSV, the antigen binding call is given as “binds”.

SETKGDWA: the antigen binding call was “no binding”.

Consider VTTKSDAV, for which the antigen binding call is on record as “no binding”.

On to DEKGGSSA, for which the antigen binding call was “no binding”.

For the variant DTTRGAVA, the antigen binding call was “no binding”.

On to FRRGGAWY, for which the antigen binding call is “binds”.

In the case of FRAGGAWY, the antigen binding call is given as “binds”.

In the case of YRRGDAWY, the antigen binding call is on record as “binds”.

Consider FRKRGAWY, for which the antigen binding call is recorded as “binds”.

DRRGDAVY: the antigen binding call is reported as “no binding”.

As to YAGGGDGA, the antigen binding call is reported as “no binding”.

Consider YRRGGAWY, for which the antigen binding call is listed as “binds”.

For FRRRGAWY, the antigen binding call was “binds”.

FRGEAVVY: the antigen binding call is “no binding”.

Turning to FRAGGAVY, the antigen binding call is given as “binds”.

With FTKGSAGY, the antigen binding call is reported as “no binding”.

Take FRRGGAGY: the antigen binding call is given as “binds”.

As for FRTKAAVY, the antigen binding call is given as “no binding”.

As to VAGGDDGA, the antigen binding call is reported as “no binding”.

On to FGGENDGD, for which the antigen binding call is “no binding”.

VRKRGSSS: the antigen binding call is on record as “binds”.

For VRTRGSSS, the antigen binding call is recorded as “binds”.

Turning to VGGTSSSS, the antigen binding call is “no binding”.

Turning to DETGNVWF, the antigen binding call is “no binding”.

Consider VTGEDDAA, for which the antigen binding call is given as “no binding”.

For DAGGADVA, the antigen binding call is reported as “no binding”.

As for YREGDAAD, the antigen binding call is recorded as “no binding”.

In the case of YRAGSAAD, the antigen binding call is “binds”.

As to YRARSALD, the antigen binding call is recorded as “binds”.

Consider YRARSAAD, for which the antigen binding call was “binds”.

Turning to YAARAALD, the antigen binding call was “no binding”.

In the case of YRAGDAAD, the antigen binding call is “binds”.

Take DAGGGYSV: the antigen binding call is “no binding”.

DKEGGSSA: the antigen binding call is reported as “no binding”.

Turning to DKTGNDVV, the antigen binding call was “no binding”.

In the case of AATRNVGV, the antigen binding call is “no binding”.

As to YRARSAVD, the antigen binding call is recorded as “binds”.

As to YAARAAVD, the antigen binding call was “no binding”.

Regarding VGGTSDGV, the antigen binding call is “no binding”.

In the case of YKGRDDVA, the antigen binding call is “no binding”.

YKGRDAWD: the antigen binding call is given as “binds”.

Take YKGRDAGD: the antigen binding call is reported as “binds”.

With YKGRDALD, the antigen binding call is recorded as “binds”.

As to DKGRSAGD, the antigen binding call is “no binding”.

On to YKGRDASD, for which the antigen binding call was “no binding”.

On to SGKKAVWV, for which the antigen binding call was “no binding”.

In the case of VEAGDDVY, the antigen binding call is recorded as “no binding”.

VTGANDWV: the antigen binding call was “no binding”.

Regarding SKGRSDVV, the antigen binding call was “no binding”.

In the case of VTGEDAGA, the antigen binding call is listed as “no binding”.

For VRERGDLV, the antigen binding call is listed as “no binding”.

VRERGVGV: the antigen binding call is reported as “no binding”.

On to YRERGAAV, for which the antigen binding call is recorded as “binds”.

Take DTERGSLV: the antigen binding call is reported as “no binding”.

Take FRERGSAV: the antigen binding call is recorded as “binds”.

For YRERGSAV, the antigen binding call was “binds”.

As for VRERGSAV, the antigen binding call was “binds”.

For the variant VTGEADAS, the antigen binding call is given as “no binding”.

As for DATGGDVA, the antigen binding call is “no binding”.

Consider DAGGAAAV, for which the antigen binding call is “no binding”.

Turning to VEEEGDGA, the antigen binding call is “no binding”.

On to YKGKGAWY, for which the antigen binding call is listed as “binds”.

Consider VKEKGAWY, for which the antigen binding call was “no binding”.

Take YRGKGAWY: the antigen binding call is recorded as “binds”.

As to FKGKGAWY, the antigen binding call was “binds”.

Take YRGKDAWY: the antigen binding call is “binds”.

For the variant AKGGAAVY, the antigen binding call was “no binding”.

On to AETKGALD, for which the antigen binding call is listed as “no binding”.

YRGKDAWS: the antigen binding call is “binds”.

Regarding YAGKTAWS, the antigen binding call was “no binding”.

Consider SKGKGAWY, for which the antigen binding call is on record as “binds”.

With YRGKDAAY, the antigen binding call was “binds”.

In the case of YRGKGAGY, the antigen binding call was “binds”.

SKAGDAWY: the antigen binding call is “no binding”.

Regarding SEARSDAV, the antigen binding call is recorded as “no binding”.

FRRRGSLY: the antigen binding call is reported as “binds”.

For YRRRGSLY, the antigen binding call is given as “binds”.

For the variant YRKKGALY, the antigen binding call is given as “binds”.

On to DRAGDDLY, for which the antigen binding call is recorded as “no binding”.

Regarding FRAGGSLY, the antigen binding call is reported as “binds”.

Consider VAGTGDWV, for which the antigen binding call was “no binding”.

Take DKREADGA: the antigen binding call was “no binding”.

Turning to VEERDAGD, the antigen binding call is on record as “no binding”.

For the variant VTEGDAGA, the antigen binding call was “no binding”.

In the case of SKTRAFVA, the antigen binding call is listed as “no binding”.

On to SREAAAVY, for which the antigen binding call is given as “no binding”.

Consider SRAGGSLY, for which the antigen binding call is on record as “binds”.

With SRGGGVGY, the antigen binding call is reported as “no binding”.

In the case of YRRRGALY, the antigen binding call is “binds”.

Regarding DAERDSGV, the antigen binding call is on record as “no binding”.

For YRARDDVF, the antigen binding call is “no binding”.

On to VRGGDDWF, for which the antigen binding call is “no binding”.

For VRTEDDWF, the antigen binding call is “no binding”.

On to YRARGAWF, for which the antigen binding call is reported as “binds”.

Regarding YRARGAGF, the antigen binding call is “binds”.

Take YRTGDDVF: the antigen binding call is “no binding”.

On to VRARGAWF, for which the antigen binding call is listed as “binds”.

In the case of YRARSDVF, the antigen binding call is reported as “binds”.

SEGADAVA chain 1 G106S: the antigen binding call is “no binding”.

VETGNDGA: the antigen binding call is reported as “no binding”.
